Results from PubChem BioAssay AID1159580 (chemical genetic matrix, 2015).
The whole screen tested about 5,500 compounds, of which about 2,000 (36%) were called active. Another 18% or so got no clear call; they are omitted. Rule as the data show it: active = normalized growth mostly below about 0.91 (no sharp cut-off); inconclusive = no clear call, values can overlap the other calls; inactive = mostly above about 0.92. Some of the results follow.

Experiment: chemical genetic growth profiling, strain panel (AID 1159580);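 also: tested at 20 µM; growth read once vehicle control cultures reached saturation at 30 °C; 1 = growth at the plate median or of vehicle wells; lower values mean less growth of the strain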
Details: growth OD

Measured: normalized growth

COc1ccc(C[C@H]2NC[C@H](O)[C@H]2OC(C)=O)cc1
inactive: S. cerevisiae deletion strains, locus YKL009W, strain mrt4, hits give low values 0.966 | S. cerevisiae deletion strains, locus YKL068W, hits give low values 0.998 | S. cerevisiae deletion strains, locus YKL085W, strain MDH1 (second series), hits give low values 1.01 | S. cerevisiae deletion strains, locus YKL085W, strain MDH1, hits give low values 1.01 | S. cerevisiae deletion strains, locus YKR026C, strain gcn3, hits give low values 0.985 | S. cerevisiae deletion strains, locus YKR091W, strain srl3, hits give low values 1 | S. cerevisiae deletion strains, locus YLL041C, strain sdh2, hits give low values 0.986 | S. cerevisiae deletion strains, locus YLR102C, strain apc9, hits give low values 1.01 | S. cerevisiae deletion strains, locus YLR113W, strain HOG1, hits give low values 0.977 | S. cerevisiae deletion strains, locus YLR320W, strain mms22, hits give low values 0.957 | S. cerevisiae deletion strains, locus YLR384C, strain iki3, hits give low values 1 | S. cerevisiae deletion strains, locus YML120C, strain ndi1, hits give low values 0.98 | S. cerevisiae deletion strains, locus YML124C, strain tub3, hits give low values 0.988 | S. cerevisiae deletion strains, locus YMR078C, strain ctf18, hits give low values 1.02 | S. cerevisiae deletion strains, locus YMR129W, hits give low values 0.961 | S. cerevisiae deletion strains, locus YNL071W, strain lat1, hits give low values 0.975 | S. cerevisiae deletion strains, locus YNL183C, strain NPR1, hits give low values 0.97 | S. cerevisiae deletion strains, locus YNL250W, strain rad50, hits give low values 0.986 | S. cerevisiae deletion strains, locus YNL271C, strain bni1, hits give low values 0.995 | S. cerevisiae deletion strains, locus YNL298W, strain CLA4, hits give low values 0.98 | S. cerevisiae deletion strains, locus YNL322C, strain KRE1 (second series), hits give low values 1.01 | S. cerevisiae deletion strains, locus YNR049C, strain mso1, hits give low values 1 | S. cerevisiae deletion strains, locus YOR069W, strain VPS5, hits give low values 0.973 | S. cerevisiae deletion strains, locus YOR080W, strain dia2, hits give low values 0.952 | S. cerevisiae deletion strains, locus YOR144C, strain elg1, hits give low values 1.01 | S. cerevisiae deletion strains, locus YOR231W, strain MKK1, hits give low values 0.954 | S. cerevisiae deletion strains, locus YOR316C, strain cot1, hits give low values 0.993 | S. cerevisiae deletion strains, locus YPL078C, strain atp4, hits give low values 0.919 | S. cerevisiae deletion strains, locus YPL106C, strain sse1, hits give low values 0.873 | S. cerevisiae deletion strains, locus YPL240C, strain hsp82, hits give low values 0.942 | S. cerevisiae deletion strains, locus YPL256C, strain CLN2, hits give low values 0.947 | S. cerevisiae deletion strains, locus YPR119W, strain clb2, hits give low values 1.07 | S. cerevisiae deletion strains, locus YPR141C, strain kar3, hits give low values 0.986
active: S. cerevisiae deletion strains, locus YKL160W, strain elf1, hits give low values 0.776 | S. cerevisiae deletion strains, locus YKL190W, strain CNB1, hits give low values 0.206 | S. cerevisiae deletion strains, locus YKR001C, strain vps1, hits give low values 0.367 | S. cerevisiae deletion strains, locus YLL001W, strain dnm1, hits give low values 0.884 | S. cerevisiae deletion strains, locus YLL026W, hits give low values 0.807 | S. cerevisiae deletion strains, locus YLR027C, strain aat2, hits give low values 0.659 | S. cerevisiae deletion strains, locus YLR039C, strain RIC1, hits give low values 0.567 | S. cerevisiae deletion strains, locus YLR058C, strain SHM2, hits give low values 0.61 | S. cerevisiae deletion strains, locus YLR221C, strain rsa3, hits give low values 0.853 | S. cerevisiae deletion strains, locus YLR258W, strain gsy2, hits give low values 0.734 | S. cerevisiae deletion strains, locus YLR262C, strain YPT6 (second series), hits give low values 0.769 | S. cerevisiae deletion strains, locus YLR262C, strain YPT6, hits give low values 0.386 | S. cerevisiae deletion strains, locus YLR268W, strain sec22, hits give low values 0.854 | S. cerevisiae deletion strains, locus YLR330W, strain CHS5, hits give low values 0.87 | S. cerevisiae deletion strains, locus YLR342W, strain FKS1 (second series), hits give low values 0.126 | S. cerevisiae deletion strains, locus YLR342W, strain FKS1, hits give low values 0.412 | S. cerevisiae deletion strains, locus YLR357W, strain rsc2, hits give low values 0.826 | S. cerevisiae deletion strains, locus YLR370C, strain arc18, hits give low values 0.877 | S. cerevisiae deletion strains, locus YLR371W, strain rom2, hits give low values 0.728 | S. cerevisiae deletion strains, locus YLR418C, strain cdc73, hits give low values 0.28 | S. cerevisiae deletion strains, locus YML016C, strain PPZ1, hits give low values 0.625 | S. cerevisiae deletion strains, locus YML032C, strain rad52, hits give low values 0.868 | S. cerevisiae deletion strains, locus YMR058W, strain fet3, hits give low values 0.891 | S. cerevisiae deletion strains, locus YMR125W, strain sto1, hits give low values 0.862 | S. cerevisiae deletion strains, locus YMR205C, strain PFK2, hits give low values 0.692 | S. cerevisiae deletion strains, locus YMR223W, strain ubp8, hits give low values 0.723 | S. cerevisiae deletion strains, locus YMR231W, strain pep5, hits give low values 0.752 | S. cerevisiae deletion strains, locus YMR263W, strain SAP30, hits give low values 0.852 | S. cerevisiae deletion strains, locus YMR307W, strain GAS1, hits give low values 0.237 | S. cerevisiae deletion strains, locus YNL067W, strain RPL9B, hits give low values 0.663 | S. cerevisiae deletion strains, locus YNL128W, strain TEP1, hits give low values 0.353 | S. cerevisiae deletion strains, locus YNL153C, strain GIM3, hits give low values 0.62 | S. cerevisiae deletion strains, locus YNL209W, strain ssb2, hits give low values 0.74 | S. cerevisiae deletion strains, locus YNL233W, strain BNI4, hits give low values 0.582 | S. cerevisiae deletion strains, locus YNL248C, strain rpa49, hits give low values 0.745 | S. cerevisiae deletion strains, locus YNL307C, strain MCK1, hits give low values 0.496 | S. cerevisiae deletion strains, locus YNL322C, strain KRE1, hits give low values 0.0901 | S. cerevisiae deletion strains, locus YNR052C, strain pop2, hits give low values 0.448 | S. cerevisiae deletion strains, locus YOL006C, strain TOP1, hits give low values 0.0919 | S. cerevisiae deletion strains, locus YOL012C, strain htz1 2.18 [resistant] | S. cerevisiae deletion strains, locus YOL147C, strain pex11, hits give low values 0.884 | S. cerevisiae deletion strains, locus YOR001W, strain rrp6, hits give low values 0.891 | S. cerevisiae deletion strains, locus YOR061W, strain CKA2, hits give low values 0.624 | S. cerevisiae deletion strains, locus YOR070C, strain gyp1, hits give low values 0.775 | S. cerevisiae deletion strains, locus YOR083W, strain WHI5, hits give low values 0.657 | S. cerevisiae deletion strains, locus YOR106W, strain vam3, hits give low values 0.345 | S. cerevisiae deletion strains, locus YOR136W, strain idh2, hits give low values 0.914 | S. cerevisiae deletion strains, locus YOR184W, strain ser1, hits give low values 0.463 | S. cerevisiae deletion strains, locus YOR265W, strain rbl2, hits give low values 0.851 | S. cerevisiae deletion strains, locus YOR270C, strain vph1, hits give low values 0.354 | S. cerevisiae deletion strains, locus YOR290C, strain snf2, hits give low values 0.763 | S. cerevisiae deletion strains, locus YPL051W, strain arl3, hits give low values 0.738 | S. cerevisiae deletion strains, locus YPL055C, strain LGE1, hits give low values 0.0822 | S. cerevisiae deletion strains, locus YPL241C, strain CIN2, hits give low values 0.652 | S. cerevisiae deletion strains, locus YPR163C, strain tif3, hits give low values 0.718 | S. cerevisiae deletion strains, locus YPR167C, strain met16, hits give low values 0.807 | S. cerevisiae deletion strains, strain wtn01, hits give low values 0.301 | S. cerevisiae strains, strain wild type, hits give low values 0.117
